Measured values as given in PubChem BioAssay AID1851 (National Center for Advancing Translational Sciences (NCATS), 2009).
In all, about 16,000 compounds went through this assay and about 2,600 (16%) were called active. About 20% were inconclusive and are not listed. The list is a sample of the results. A number with no mark means an inactive call. Calls come from the whole dose curve; as a rule, active = well fitted curve in the direction sought with a large enough effect; inconclusive = small, poorly fitted or top-dose-only effect, or effect the other way; inactive = no such curve, though single readings can be large or run the other way.

Target: Cytochrome P450 2D6 (Homo sapiens) (UniProt P10635)
Sequence (P10635 whole entry, looked up): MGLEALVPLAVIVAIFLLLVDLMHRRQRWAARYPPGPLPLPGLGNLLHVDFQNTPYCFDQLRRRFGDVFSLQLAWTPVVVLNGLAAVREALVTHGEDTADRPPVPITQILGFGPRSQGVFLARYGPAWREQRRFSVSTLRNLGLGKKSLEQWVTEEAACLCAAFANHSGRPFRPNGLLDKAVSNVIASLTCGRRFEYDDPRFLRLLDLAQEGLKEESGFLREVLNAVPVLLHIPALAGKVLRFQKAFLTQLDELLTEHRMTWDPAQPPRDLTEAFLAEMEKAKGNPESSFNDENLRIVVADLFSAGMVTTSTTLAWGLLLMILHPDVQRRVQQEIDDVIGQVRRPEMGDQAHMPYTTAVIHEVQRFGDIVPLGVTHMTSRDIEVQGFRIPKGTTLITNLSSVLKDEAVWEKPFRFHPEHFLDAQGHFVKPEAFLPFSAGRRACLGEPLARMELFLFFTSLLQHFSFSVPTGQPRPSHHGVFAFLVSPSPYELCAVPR
Assay: Cytochrome panel assay with activity outcomes
Conditions: recombinant CYP, pro-luciferin dealkylation, luminescence, p450-cyp2d6; series mostly up to 57.1 µM; activity, negative = inhibition: at the top concentration
% is set by controls: 0 for no effect and ±100 for the full control effect.

In order of falling “activity, negative = inhibition” value:
1. Cc1ccc(-n2[nH]c(=O)c3cccnc32)cc1  17%
2. CCN(CC)C(=O)CSc1nnc(CNc2ccc(F)cc2)o1  16.3%
3. Cc1cc(C)cc(-n2c(O)c(C=NC3CCS(=O)(=O)C3)c3ccccc3c2=O)c1 (centres undefined)  15.4%
4. COC(=O)c1ccc(NC(=O)c2ccccc2)o1  12.2%
5. COc1ccc2c(c1)CCCC21NC(=O)N(CC(N)=O)C1=O (centres undefined)  11.4%
6. CC(C)(C)NC(=O)Cn1nnc(-c2ccccc2NC(=O)c2cnccn2)n1  11.1%
7. Clc1ccc(Nc2ncn[nH]2)cc1  11%
8. CCCCC#Cc1nc(N)c2ncn([C@@H]3O[C@@H](C(=O)NCC)[C@H](O)[C@@H]3O)c2n1  11%
9. O=C(O)CC/C=C\CC[C@H]1[C@@H](N2CCCCC2)[C@@H](O)C[C@@H]1OCc1ccc(-c2ccccc2)cc1  10.6%
10. CCCNC(=O)Nc1ccc2c(c1)nc(C)n2C  8.71%
11. Cc1ccc(Oc2nnc(-c3ccccc3)cc2C#N)cc1  7.73%
12. O=C(Nc1ccc(-c2cc3ccccc3oc2=O)c(Cl)c1)c1cccnc1  7.04%
13. CCOc1ccc(C(=O)Cc2cc(OC)c(OC)cc2[N+](=O)[O-])cc1  6.77%
14. O=C1C(Cc2ccccc2)NC(=S)N1c1ccccc1 (centres undefined)  6.7%
15. CCn1c(SCC(=O)Nc2sc3c(c2C(N)=O)CCC(C)C3)nnc1-c1ccco1 (centres undefined)  6.66%
16. CCOC(=O)C1=C(N)n2c(s/c(=C/c3ccccc3)c2=O)=C(C(=O)OCC)C1c1ccccc1 (centres undefined)  5.82%
17. COc1ccc(OC)c(Nc2nc(-c3cccc([N+](=O)[O-])c3)nc3ccccc23)c1  5.17%
18. Cc1ccc(Cn2ccc(NC(=O)c3cc4nc(-c5ccco5)cc(C(F)(F)F)n4n3)n2)cc1  5.06%
19. O=c1[nH]c(=S)[nH]nc1Cc1ccccc1  4.49%
20. COc1cc(/C=C/C(=O)Nc2ccccc2C(F)(F)F)cc(OC)c1OC  4.2%
21. Cc1ccc(-n2c(=O)[nH]cc(C(=O)N3CCc4ccccc43)c2=O)cc1  3.82%
22. CCOC(=O)N1N=C(c2ccccc2)CC1(O)C(F)(F)F (centres undefined)  3.62%
23. O=C(O)c1nn(-c2ccccc2)ccc1=O  2.59%
24. COc1ccc(CCNC(=O)Cn2cnc3c2c(=O)n(C)c(=O)n3C)cc1OC  2.41%
25. O=c1/c(=C\c2ccc(O)cc2)sc2n1C(c1ccccc1)C(c1ccccc1)=NN=2 (centres undefined)  2.11%
26. Cn1c(=O)c(-c2cccs2)nc2cnc(Oc3ccccc3)nc21  1.93%
27. CS(=O)(=O)c1cnc2c(-c3ccc(F)cc3)cnn2c1N  0.896%
28. CSc1c(-c2ccccc2)nc2ccc(Cl)cc2c1C(=O)O  0.481%
29. Cc1sc2ncn(CC(=O)NCCCC(=O)N3CCN(c4ncccn4)CC3)c(=O)c2c1C  0.039%
30. Cn1c(=O)c(-c2ccc(Cl)cc2)nc2cnc(N3CCOCC3)nc21  0.0181%
31. COc1ccc(Cc2nc3ccc(S(=O)(=O)N4CCOCC4)cc3[nH]2)cc1OC  -0.602%
32. CC(=O)Nc1ccc(NC2=Nc3ccccc3N3C2=Nc2c(c(C)nn2-c2ccccc2)C3c2ccccc2)cc1 (centres undefined)  -0.731%
33. CCCCNC(=S)NNC(=O)CCn1nc(C)c(Br)c1C  -1.01%
34. O=C(O)c1cc2cc(OCc3ccccc3)ccc2[nH]1  -1.31%
35. COc1ccc(Oc2ncc3nc(-c4cccc(C#N)c4)c(=O)n(Cc4cccc(OC)c4)c3n2)cc1  -1.33%
36. O=C(c1cc(-c2ccccc2Cl)on1)N1CCN(C(=O)c2ccco2)CC1  -1.39%
37. Cc1cc(C)n(-c2nc(NCC(C)O)c3c4c(sc3n2)COC(C)(C)C4)n1 (centres undefined)  -1.92%
38. CCOC(=O)c1ccc(N/C=C/C(=O)c2ccc(OC)cc2)cc1  -2.63%
39. O=C(Nc1ccc(Cl)cc1)NC1CCCCC1  -2.71%
40. COc1ccc(-n2c(=O)cnc3cnc(Oc4ccccc4)nc32)cc1  -3.04%
41. CCCCCCCCCCCCCCCC(=O)C(F)(F)F  -3.23%
42. Cc1nc2cncnc2n(C2CC2)c1=O  -3.46%
43. Cc1ccc(C(=O)Oc2cc(C)n(C)c(=O)c2)cc1  -3.57%
44. C=CCc1cccc2cc(C(=O)N(CC)CC)c(=O)oc12  -3.73%
45. COc1cccc(Nc2ncc3nc(-c4cn(C)c5ccccc45)c(=O)n(CCC#N)c3n2)c1  -4.27%
46. O=C(O)CSc1ncnc2sc3c(c12)CCC3  -4.52%
47. COc1cccc(Nc2ncc3ncc(=O)n(C)c3n2)c1  -4.79%
48. Cc1cc(C)c(-c2noc(C(=O)OC(C)(C)C)c2C(=O)OC(C)(C)C)c(C)c1  -5.04%
49. O=C(NC1CCCC1)c1cnn2c(C(F)(F)F)cc(-c3ccco3)nc12  -5.58%
50. Cc1ccccc1S(=O)(=O)c1c(C)cc(-c2ccccc2)[nH]c1=O  -6.01%
51. Cc1ccc(-n2ccnc2SCC(=O)N(CC(C)C)C2CCS(=O)(=O)C2)c(C)c1 (centres undefined)  -6.08%
52. Cc1cc(OC(=O)c2ccccc2Cl)cc(=O)n1C  -6.09%
53. NC(=O)NC(=O)CSc1nnc(-c2ccco2)n1Cc1ccccc1  -6.49%
54. COc1ccc2nc(NC(=O)CSc3nnc(C)s3)sc2c1  -7.57%
55. Cn1c(=O)c(-c2cccs2)nc2cnc(N3CCNCC3)nc21  -7.69%
56. Cc1ccc(C(=O)COC(=O)CNC(=O)C(c2ccccc2)c2ccccc2)cc1[N+](=O)[O-]  -8.5%
57. c1ccc(-c2nc3ccccc3o2)nc1  -8.6%
58. Cc1cc(Oc2ccccc2)nc(-c2ccccc2)n1  -9.47%
59. Cc1ccc(C)n1N1C(=O)/C(=C\c2ccc(Cl)cc2)SC1=S  -11.4%
60. Cc1cccc(/C=N\Nc2cn[nH]c(=O)c2Cl)c1  -13%
61. Cc1nn(Cc2ccc(Cl)cc2Cl)c(C)c1NC(=O)c1sc2ccccc2c1Cl  -13%
62. CCCCNc1nc(-c2ccccc2)c(C(=O)OCC)cc1C#N  -13.6%
63. COc1cccc(-c2noc(Cn3nc(C)c([N+](=O)[O-])c3C)n2)c1  -13.8%
64. CN(C)c1nc(NCc2ccccc2)nc(N/N=C/c2ccc(Cl)cc2Cl)n1  -14%
65. COc1cc2c(C(=O)NCc3ccc(C)o3)cn(CC(C)C)c(=O)c2cc1OC  -14.4%
66. CCN(c1ccccc1)S(=O)(=O)c1ccc(NC(=S)NC(=O)c2cccs2)cc1  -14.7%
67. CCc1ccc2c(-c3cccc(Cl)c3)nc(=O)n(CC)c2n1  -15%
68. Cc1oc(=O)c(NC(=O)c2ccccc2)cc1C(=O)c1ccccc1  -15.9%
69. Cc1[nH]n(-c2ccccc2)c(=O)c1CCOC(=O)c1ccc(C(F)(F)F)cc1  -16%
70. Cc1ccc(-c2cc(C(=O)NCc3ccco3)c3ccccc3n2)s1  -16.4%
71. Cc1nn(CC(O)COc2ccc3c(c2)CCC3)c(C)c1Br (centres undefined)  -17%
72. COc1cccc(-c2nnc3n2N=C(C(C)(C)C)CS3)c1  -19%
73. CSC1=C(C#N)C(c2ccccc2Cl)C2=C(N1)c1ccccc1C2=O (centres undefined)  -20.8%
74. Cn1c(SCC(=O)NC2CC2)nnc1-c1cccc(NC(=O)c2ccccc2F)c1  -21%
75. CCC(=O)N(Cc1ccco1)c1nc(-c2ccccc2)cs1  -25%
76. O=C(NC1(C(F)(F)F)NC(=O)N(Cc2cccnc2)C1=O)c1ccccc1 (centres undefined)  -26%
77. O=C(N/N=C/c1cccc(F)c1)c1csc2c1CCCC2  -28.5%
78. CCCCN=C1N/C(=C\c2ccco2)C(=O)N1c1ccccc1  -29.6%

In order of falling activity, negative = inhibition:
1. C[C@@H]1C[C@H](C)CN(S(=O)(=O)c2cc(Cl)c(Oc3ccc([N+](=O)[O-])cc3Cl)c(Cl)c2)C1  2.46% [at 11.4 µM]
2. Oc1cc(O)c2c(c1)O[C@@H](c1ccc(O)c(O)c1)[C@H](O[C@@]1(c3cc(O)c(O)c(O)c3)Oc3cc(O)cc(O)c3[C@H](O)[C@@H]1O)C2  -0.664% [at 11.4 µM]
3. O=C(O)c1nn(-c2ccc(Cl)cc2)c2c1C(=O)c1ccccc1C2=O  -7.18% [at 11.4 µM]
4. C[C@H]1/C=C\CC(=O)OC[C@H](C)C(=O)N2CCC[C@@H]2C(=O)OC1  -8.94% [at 11.4 µM]
5. COc1ccc2nccc(SCC(=O)O)c2c1  -10.3% [at 11.4 µM]

For `COc1ccc2c(c1)nc(SCC(=O)c1ccc(Br)s1)n2C`, the AC50 was 5.01 µM (active).
In the case of `CC(C)c1ccc2c(c1)CC[C@H]1[C@@](C)(CN)CCC[C@@]21C`, the AC50 is reported as 1.26 µM (active).
`COc1cccc(CN2CCN(Cc3cc(OC)c(OC)cc3[N+](=O)[O-])CC2)c1` was tested, and the AC50 was 0.224 µM (active).
With `O=C(Nc1ccc2c(c1)nc1n2CCN(C2CCCCC2)C1)NC1CCCCC1` the AC50 was 12.6 µM (active).
In the case of `CN1CCN2c3ncccc3Cc3ccccc3C2C1` (centres undefined), the AC50 is reported as 0.501 µM (active).
For `Cc1cc(C)n(-c2nc(SCCN(C)C)c3c4c(sc3n2)CCCC4)n1`, the AC50 was 0.794 µM (active).
With `CC1(C)Cc2ccccc2C(N/N=C/c2cccc(F)c2)=N1` the AC50 was 11.2 µM (active).
In the case of `CCN(CC(=O)NCc1cccs1)S(=O)(=O)c1ccc(C(C)C)cc1`, the AC50 is reported as 3.55 µM (active).
With `CN(Cc1ccco1)c1nc(-c2ccccc2C(F)(F)F)nc2ccccc12` the AC50 was 7.94 µM (active).
For `COc1ccccc1-c1nc(N(C)Cc2ccco2)c2ccccc2n1`, the AC50 was 1 µM (active).
With `CN(C)Cc1ccccc1-c1nc(N(C)Cc2ccco2)c2ccccc2n1` the AC50 was 0.794 µM (active).
`Cc1ccccc1-c1nc(N(C)Cc2ccco2)c2ccccc2n1` was tested, and the AC50 was 3.16 µM (active).
In the case of `COc1cccc(-c2nc(N(C)Cc3ccco3)c3ccccc3n2)c1`, the AC50 is reported as 5.01 µM (active).
`COc1cccc(-c2nc(N(C)C)c3ccccc3n2)c1` was tested, and the AC50 was 12.6 µM (active).
For `CCOC(=O)c1ccc(OC(=O)CCCCCN=C(N)N)cc1`, the AC50 was 0.316 µM (active).
For `FC(F)(F)c1cc(-c2ccco2)nc(NCCc2ccccc2)n1`, the AC50 was 5.01 µM (active).
`N#Cc1ccccc1/C=N/Nc1nc(-c2ccccc2)c2cc(Cl)ccc2n1` was tested, and the AC50 was 0.178 µM (active).
For `Cc1ccc2nc(N/N=C/c3ccccc3C#N)nc(-c3ccccc3)c2c1`, the AC50 was 1.26 µM (active).

In order of falling “activity, negative = inhibition” value:
1. CCCN(CCC)S(=O)(=O)c1ccc(C(=O)O)cc1  1.42% [at 25.6 µM]
2. Cc1c(N(C)C)c(=O)n(-c2ccccc2)n1C  1.13% [at 25.6 µM]
3. CCOC(=O)c1ccc(N)cc1  -7.44% [at 25.6 µM]
